The text below walks through data of PubChem BioAssay.

Experiment [1] is described as follows: small molecules captured by biotinylated probe aFSTL3 – biochemical, small-molecule microarray, fluorescence 635/667, stem cell growth factor project, primary screen (AID 1064).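 Further: measures binding of the biotinylated anti-FSTL3 antibody to printed compounds.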 The following applies: higher = more signal.
A short description of experiment [2]: binders from COS7 lysate, DM2A8 probe, primary screen, torsin A project, cell lysate, small-molecule microarray, fluorescence 635/667 (AID 1065). The following applies: higher = more signal, COS7 lysate expressing mutant human TOR1A.
Experiment [3] is described as follows: small molecules captured by biotinylated probe aFGF2 – biochemical, small-molecule microarray, fluorescence 635/667, stem cell growth factor project, primary screen (AID 1067).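 Further: measures binding of biotinylated aFGF2 protein to printed compounds on slides; z-score merges feature fluorescence and signal-to-noise across triplicate slides.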 The following applies: higher = more signal.
Experiment [4] is described as follows: small molecules captured by biotinylated probe aFGF10 – biochemical, small-molecule microarray, fluorescence 635/667, stem cell growth factor project, primary screen (AID 1071).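 Further: score merges 667 nm spot intensity and signal to noise from triplicate slides.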 The following applies: higher = more signal.
For experiment [5], the target named is Neurogenic locus notch homolog protein 2 (Homo sapiens) (UniProt Q04721). Briefly: small molecules binding Notch2 protein – biochemical, small-molecule microarray, 635 nm fluorescence, stem cell growth factors, primary screen (AID 1073). The conditions noted are these: higher = more signal.
Experiment [6] addresses Pro-neuregulin-1, membrane-bound isoform (Homo sapiens) (UniProt Q02297). The experiment in a line: small molecules binding neuregulin-1 protein – biochemical, small-molecule microarray, fluorescence 635/667, psychiatric disease protein project, primary screen (AID 1075).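 Further: score combines 667 nm spot fluorescence with signal to noise.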 The following applies: NRG1 binding, 635 nm fluorescence, higher = more signal.
Experiment [7] has as its system Neuregulin-1 EGF-like domain. Briefly: small molecules binding NRG1 EGF domain – biochemical, small-molecule microarray, 635 nm fluorescence, primary screen (AID 1081).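 Further: binding of the protein to compounds printed on small-molecule microarray slides.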 The conditions noted are these: higher = more signal.
A short description of experiment [8]: FRG1 expression reporter modulators in myotubes – cell-based, C2C12 myotubes, firefly/Renilla luciferase, luminescence, FRG1 inhibition for FSHD, primary screen (AID 1084). The following applies: FRG1 promoter luciferase, higher = more signal, called active from +8 up or from −8 down.
The nature of experiment [9]: small molecules captured by biotinylated probe aFST – biochemical, small-molecule microarray, fluorescence 635/667, stem cell growth factor project, primary screen (AID 1086).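 Further: score merges 667 nm fluorescence with signal-to-noise of each printed compound spot.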 The conditions noted are these: higher = more signal.
Experiment [10] in a line: binders of probe aHhip on microarray, primary screen, stem cell growth factor project, biochemical, small-molecule microarray, fluorescence 635/667 (AID 1087).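 Further: score merges spot fluorescence at 667nm with spot signal to noise ratio.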 The following applies: higher = more signal.

Calls of active or inactive are those of the source.

Sequence of Neurogenic locus notch homolog protein 2 (Homo sapiens) (Q04721 whole entry, looked up, canonical isoform): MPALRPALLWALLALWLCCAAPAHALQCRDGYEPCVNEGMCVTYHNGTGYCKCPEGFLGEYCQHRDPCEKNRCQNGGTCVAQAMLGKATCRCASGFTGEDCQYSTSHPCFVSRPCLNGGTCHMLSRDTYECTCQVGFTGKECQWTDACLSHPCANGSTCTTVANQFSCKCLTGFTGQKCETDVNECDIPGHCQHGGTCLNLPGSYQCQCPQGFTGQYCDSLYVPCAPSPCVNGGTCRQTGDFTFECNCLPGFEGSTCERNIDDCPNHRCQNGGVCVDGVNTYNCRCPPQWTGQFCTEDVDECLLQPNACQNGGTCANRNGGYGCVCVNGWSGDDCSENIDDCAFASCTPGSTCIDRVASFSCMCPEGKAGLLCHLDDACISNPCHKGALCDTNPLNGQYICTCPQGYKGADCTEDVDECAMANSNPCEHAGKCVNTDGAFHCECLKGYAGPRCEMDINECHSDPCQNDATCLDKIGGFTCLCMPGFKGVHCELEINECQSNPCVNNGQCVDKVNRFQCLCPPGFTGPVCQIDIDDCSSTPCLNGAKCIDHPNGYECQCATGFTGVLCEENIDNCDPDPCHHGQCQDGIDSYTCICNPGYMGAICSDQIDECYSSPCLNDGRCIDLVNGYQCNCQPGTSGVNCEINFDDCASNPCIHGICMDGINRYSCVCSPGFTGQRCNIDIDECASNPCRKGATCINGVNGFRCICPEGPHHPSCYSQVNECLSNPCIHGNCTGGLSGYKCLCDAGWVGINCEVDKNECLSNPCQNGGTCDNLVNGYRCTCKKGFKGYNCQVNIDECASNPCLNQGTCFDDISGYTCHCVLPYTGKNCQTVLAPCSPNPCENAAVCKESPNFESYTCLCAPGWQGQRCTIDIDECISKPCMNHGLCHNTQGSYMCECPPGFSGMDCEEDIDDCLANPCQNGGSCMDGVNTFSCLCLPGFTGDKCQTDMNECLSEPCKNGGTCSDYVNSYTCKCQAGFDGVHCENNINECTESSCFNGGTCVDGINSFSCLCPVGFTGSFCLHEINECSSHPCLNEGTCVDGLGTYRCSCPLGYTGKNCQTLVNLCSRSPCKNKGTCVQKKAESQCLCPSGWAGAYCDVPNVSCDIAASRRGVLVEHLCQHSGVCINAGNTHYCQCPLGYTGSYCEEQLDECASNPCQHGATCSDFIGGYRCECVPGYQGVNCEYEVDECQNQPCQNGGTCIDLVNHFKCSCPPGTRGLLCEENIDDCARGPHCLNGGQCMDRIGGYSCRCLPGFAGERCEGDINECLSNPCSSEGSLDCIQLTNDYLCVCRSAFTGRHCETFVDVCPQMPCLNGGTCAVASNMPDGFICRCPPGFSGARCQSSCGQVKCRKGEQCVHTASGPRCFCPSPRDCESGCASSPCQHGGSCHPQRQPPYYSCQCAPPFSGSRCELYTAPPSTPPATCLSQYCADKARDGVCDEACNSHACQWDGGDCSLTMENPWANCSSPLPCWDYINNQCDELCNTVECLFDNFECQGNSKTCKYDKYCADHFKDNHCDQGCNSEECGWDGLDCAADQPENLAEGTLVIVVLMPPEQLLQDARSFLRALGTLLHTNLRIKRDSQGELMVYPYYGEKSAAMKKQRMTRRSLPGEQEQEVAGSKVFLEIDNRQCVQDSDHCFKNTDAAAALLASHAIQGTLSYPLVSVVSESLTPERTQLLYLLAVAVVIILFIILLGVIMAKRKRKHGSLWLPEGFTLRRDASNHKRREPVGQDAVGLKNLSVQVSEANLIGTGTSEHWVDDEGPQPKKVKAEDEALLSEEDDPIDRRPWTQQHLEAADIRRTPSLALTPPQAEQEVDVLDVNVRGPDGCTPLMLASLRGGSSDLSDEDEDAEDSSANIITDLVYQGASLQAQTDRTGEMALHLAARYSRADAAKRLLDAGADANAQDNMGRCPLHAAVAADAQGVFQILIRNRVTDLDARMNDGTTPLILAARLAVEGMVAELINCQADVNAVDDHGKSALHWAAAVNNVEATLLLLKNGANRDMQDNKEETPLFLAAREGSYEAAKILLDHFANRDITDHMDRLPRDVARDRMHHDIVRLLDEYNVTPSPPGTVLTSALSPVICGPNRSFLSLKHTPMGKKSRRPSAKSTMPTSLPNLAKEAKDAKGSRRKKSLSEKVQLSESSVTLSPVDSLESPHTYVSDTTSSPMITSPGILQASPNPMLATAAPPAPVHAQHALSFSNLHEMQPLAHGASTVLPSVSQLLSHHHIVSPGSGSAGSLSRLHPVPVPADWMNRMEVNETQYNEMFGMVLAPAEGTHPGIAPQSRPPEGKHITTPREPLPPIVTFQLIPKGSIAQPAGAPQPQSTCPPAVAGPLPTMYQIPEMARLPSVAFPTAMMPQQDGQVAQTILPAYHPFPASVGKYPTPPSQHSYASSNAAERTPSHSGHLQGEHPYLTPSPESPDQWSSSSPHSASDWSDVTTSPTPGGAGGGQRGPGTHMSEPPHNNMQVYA
Sequence of Pro-neuregulin-1, membrane-bound isoform (Homo sapiens) (Q02297 whole entry, looked up, the tested form may be a part, canonical isoform): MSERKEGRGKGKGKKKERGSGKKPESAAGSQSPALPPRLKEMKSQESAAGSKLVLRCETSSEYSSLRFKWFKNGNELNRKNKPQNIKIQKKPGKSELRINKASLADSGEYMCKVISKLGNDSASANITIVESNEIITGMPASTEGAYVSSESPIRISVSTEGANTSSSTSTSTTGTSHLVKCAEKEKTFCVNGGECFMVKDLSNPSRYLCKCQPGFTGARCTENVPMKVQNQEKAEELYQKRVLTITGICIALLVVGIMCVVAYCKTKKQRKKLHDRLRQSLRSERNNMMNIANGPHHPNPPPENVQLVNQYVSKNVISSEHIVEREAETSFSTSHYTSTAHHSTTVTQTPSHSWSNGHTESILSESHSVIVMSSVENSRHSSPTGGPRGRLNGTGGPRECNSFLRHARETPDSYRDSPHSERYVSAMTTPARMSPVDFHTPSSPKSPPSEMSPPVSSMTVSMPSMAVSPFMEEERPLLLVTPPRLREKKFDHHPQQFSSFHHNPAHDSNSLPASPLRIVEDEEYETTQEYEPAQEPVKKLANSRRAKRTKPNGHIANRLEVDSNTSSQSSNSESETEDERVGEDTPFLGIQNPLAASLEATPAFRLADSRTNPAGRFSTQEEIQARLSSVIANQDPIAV

`CN(C)C(=O)[C@@]1(Cc2ccccc2)N=C(c2ccc(OCCCO)cc2)O[C@H]1c1ccccc1`: the composite z-score in [1] was found to be 0.558; in experiment [2], 0.459; in [3] it was 0.133; in experiment [4], 1.24; in [5], 1.5; in experiment [6], 1.18. The values for the composite z-score in experiment [7], in experiment [9] and in experiment [10] were 1.29, 0.889 and 0.28, respectively. The z-score in experiment [8] is -1.57 (inactive).

Take `Oc1ccc2cc[n+](Cc3cc4c(cc3Br)OCO4)cc2c1`: the composite z-score in experiment [1] is 0.254; in [2] it was 0.0899; in [3] it was -0.0148; in [4], -0.903; in [5] it was -1.69; in experiment [6] it was -0.614. Also, the composite z-score in experiment [7] was 0.565; in experiment [9] it was -0.164; in experiment [10], -0.236. The z-score in experiment [8] was 0.985 (inactive).

As to `COC(=O)C1=CC(CCCO)=CC(c2ccc(CN3CCCC3)cc2)N(Cc2cccc(OC(F)(F)F)c2)C=C1C(=O)OC` (stereo not given), the composite z-score was 0.928 in experiment [1]; -0.185 in [2]; -0.0361 in experiment [3]; 0.419 in experiment [4]; 1.44 in [5]; 1.79 in [6]. Also, the composite z-score was 1.11 in experiment [7], 0.857 in [9] and -0.0994 in experiment [10]. The z-score in [8] is -0.616 (inactive).

Regarding `O=C1OCCC=C[C@H]2OC34C=CCN(c5ccc6ccccc6c5)C(=O)[C@H]3N(CCCO)C(=O)[C@@H]4C12` (stereo not given in full), the composite z-score is 0.796 in experiment [1]; -2.38 in experiment [2]; -0.258 in experiment [3]; -0.736 in experiment [4]; -2.08 in experiment [5]; -0.962 in experiment [6]. The composite z-score in experiment [7] is -0.948; in experiment [9] it was -0.723; in experiment [10], -0.134. Further, the z-score in [8] is -0.0625 (inactive).

As for `CO[C@H]1O[C@H](CO)[C@@H](OC(=O)Nc2ccccc2)[C@H](OC(=O)c2cc3ccccc3[nH]2)[C@H]1OC(=O)c1cc2ccccc2[nH]1`, the composite z-score came out at 0.731 in experiment [1]; 0.0889 in experiment [2]; 0.0336 in experiment [3]; 0.886 in [4]; 0.518 in experiment [5]; 1.18 in experiment [6]. Also, the figures for the composite z-score in experiment [7], in [9] and in [10] were 0.495, 0.219 and -0.0994, respectively. The z-score in experiment [8] is -0.542 (inactive).

With `COCCCNC(=O)[C@@]1(CCC(=O)OC(C)(C)C)N=C(c2ccc(OCCCO)cc2)O[C@H]1c1ccccc1N=[N+]=[N-]`, the composite z-score in [1] worked out at 0.913; in experiment [2] it was 1.5; in experiment [3], 0.0999; in experiment [4] it was 1.14; in experiment [5], 1.41; in experiment [6] it was 1.9. Further, the figures for the composite z-score in experiment [7], in [9] and in [10] were 1.4, 1.03 and 0.0053, respectively. Besides, the z-score in experiment [8] was 2.62 (inactive).

With `CCCC=C(CCC)[C@@H](NS(=O)(=O)c1ccc(C(F)(F)F)cc1)c1ccccc1`, the composite z-score in experiment [1] was -0.0179; in [2], -0.0296; in experiment [3], 0.143; in experiment [4], -0.0601; in experiment [5], 0.0998; in experiment [6], -0.152. In addition, the figures for the composite z-score in experiment [7], in experiment [9] and in [10] were 0.428, 0.302 and 0.37, respectively. In addition, in experiment [8], the z-score is 1.75 (inactive).

On to `O=C1C2C=CC(C(O)C3CC=CCC3)N(Nc3ccccc3)C2C(=O)N1c1ccccc1` (stereo not given), for which the composite z-score in experiment [1] is 0.877; in experiment [2], -0.129; in experiment [3], 0.122; in experiment [4] it was 0.397; in experiment [5], 1.61; in experiment [6] it was 1.3. Besides, the composite z-score in [7] is 1.28; in experiment [9], 1.89; in experiment [10], -0.323. The z-score in experiment [8] is -1.16 (inactive).

For `[N-]=[N+]=Nc1ccccc1C[C@]1(C(=O)NCC(O)CO)COC(c2ccc(OCCCO)cc2)=N1` (stereo not given in full), the composite z-score in experiment [1] is 0.502; in experiment [2], 0.475; in [3], 0.0154; in experiment [4], 0.859; in experiment [5], -0.33; in experiment [6], 1.43. Besides, the values for the composite z-score in [7], in experiment [9] and in [10] were 1.14, 0.255 and -0.0994, respectively. In addition, in experiment [8], the z-score was 2.1 (inactive).

With `O=C1O[C@@H](c2ccccc2)[C@@H](c2ccccc2)N2[C@@H](c3ccc(OCCO)cc3)[C@]3(C(=O)Nc4ccc(C#CC5=CCCCC5)cc43)[C@@H](C(=O)NC[C@H](O)c3ccccc3)[C@H]12`, the composite z-score was -0.94 in [1]; 0.297 in experiment [2]; -0.0384 in experiment [3]; 0.6 in [4]; 1.48 in experiment [5]; 0.655 in experiment [6]. The composite z-score was 1.13 in experiment [7], 0.126 in experiment [9] and -0.142 in experiment [10]. Besides, the z-score in experiment [8] is 2.03 (inactive).

On to `COc1ccc(C(=O)Nc2ccc(CN3C(=O)[C@]4(O[C@H](CC(=O)N5Cc6ccccc6C[C@H]5CO)[C@@H]([Si](C)(C)c5ccc(OC)cc5)[C@@H]4C)c4ccccc43)cc2)cc1`, for which the composite z-score in experiment [1] is -0.402; in [2], 0.716; in experiment [3] it was -0.0785; in [4], 0.357; in experiment [5] it was 0.397; in experiment [6], 1.48. Further, the results for the composite z-score in experiment [7], in experiment [9] and in experiment [10] were 0.95, 0.0491 and -0.0618, respectively. Also, in experiment [8], the z-score is -1.89 (inactive).

Turning to `CCCN1C(=O)[C@@]2(Cc3ccccc31)N=C(c1ccc(OCCCO)cc1)O[C@H]2c1ccccc1`, the composite z-score in experiment [1] was 0.654; in experiment [2], 0.27; in experiment [3] it was -0.0909; in experiment [4], 0.181; in experiment [5], 0.697; in experiment [6] it was 1.55. The composite z-score in [7] was 1.21; in [9], 0.193; in experiment [10] it was -0.0852. The z-score in experiment [8] was -1.35 (inactive).

Regarding `COCCOC(=O)N1C(=O)[C@@]2(c3cc(C#CC4=CCCCC4)ccc31)[C@H](c1ccccc1OCCO)N1[C@H](c3ccccc3)[C@H](c3ccccc3)OC(=O)[C@H]1[C@@H]2C(=O)NC[C@H](O)c1ccccc1`, the composite z-score in [1] is -0.223; in experiment [2], 0.123; in experiment [3], -0.0817; in experiment [4], 0.345; in experiment [5], 1.07; in [6], 0.298. For the same molecule, the composite z-score in [7] came out at 1.23; in experiment [9] it was 0.635; in [10], 0.115. Also, the z-score in experiment [8] is 0.204 (inactive).

On to `C=CCN1Cc2ccccc2[C@@H]2OC(c3ccc(OCCCO)cc3)=N[C@]2(CC=C)C1=O`, for which the composite z-score was 1.41 in [1]; 0.629 in experiment [2]; 0.32 in experiment [3]; 0.0911 in experiment [4]; 0.848 in experiment [5]; 0.955 in experiment [6]. Moreover, the composite z-score in experiment [7] is 1.06; in experiment [9], 2.47; in experiment [10], -0.159. In experiment [8], the z-score was -0.479 (inactive).

Consider `COCCOC(=O)N1C(=O)[C@@]2(c3ccccc31)[C@H](C(=O)NC[C@H](O)c1ccccc1)[C@H]1C(=O)O[C@H](c3ccccc3)[C@H](c3ccccc3)N1[C@@H]2c1ccc(O)cc1`, for which the composite z-score in experiment [1] was -0.19; in experiment [2], 0.23; in experiment [3] it was 0.0017; in [4], 0.941; in experiment [5], 1.55; in [6], 0.57. Besides, the composite z-score was determined as 1.25 in [7], 0.839 in experiment [9] and 0.689 in experiment [10]. Moreover, the z-score in experiment [8] is -0.677 (inactive).
